From ChEMBL document CHEMBL4513216, “Probing the Open Global Health Chemical Diversity Library for Multistage-Active Starting Points for Next-Generation Antimalarials” (ACS Infect Dis, 2020)
Screen size: about 69,000 compounds; about 8,600 (12%) showed an effect of 50% or more. The sample holds strong results, similar compounds and a random draw of the others, so the mix is not that of the screen.

tested on: Plasmodium berghei; assay: Screen against P. berghei liver stage (PbLuc), transformed with Luciferase, at 10uM; assay type: functional, HepG2; settings: tested at 10 uM

Row | Compound | INHIBITION
1 | CCC1COCCN1C(=O)NCc1cccc(-c2cnn(C)c2)c1 (stereo unspecified) | 21.2%
2 | COc1ccc(S(=O)(=O)NC(=O)COC2CCCC2)cc1 | -0.96%
3 | CCn1cc(S(=O)(=O)N(CCc2ccccc2)Cc2ccn(C)n2)cn1 | 21.425%
4 | COc1ccc(F)cc1C(=O)N1C[C@H]2CC(OC)C[C@H]2C1 (stereo partly specified) | 23.2%
5 | COc1cccc(S(=O)(=O)N2C[C@@H](O)[C@H](N(C)C)C2)c1 | 9.98%
6 | COc1cc(N2CCC(c3nccn3Cc3ccccc3)CC2)ncn1 | 11.7%
7 | Oc1ccc(Cl)cc1CNCc1ccccc1C(F)(F)F | 16.6%
8 | O=C(c1ccoc1)N1CCN(Cc2ccccc2F)CC1 | 18.3%
9 | CC(C)Cn1c(=O)[nH]c2cn(-c3ccc(F)cc3)c(=O)n21 | 11.4%
10 | CN(C)c1ccccc1C(=O)N1CCOC2(CNCCOC2)C1 (stereo unspecified) | 8.53%
11 | COCCC1COC2(CCN(C(=O)c3cccnc3)CC2)C1 (stereo unspecified) | 34.6%
12 | Cc1ccc(CN2CCC3(CC2)C(=O)N(C)c2ccccc23)s1 | 31.8%
13 | COc1ccc2c3c1CN(C(=O)N(C)C)CC3=CC(C)(C)CO2 | 25.3%
14 | CN(Cc1ccncn1)c1nccc(CCC(F)(F)F)n1 | 59.3%
15 | Cc1nc(C(=O)N2CC(C)Sc3ccccc32)cs1 (stereo unspecified) | 56.8%
16 | Cn1cnnc1C1CCCN(C(=O)c2cc(-c3ccccc3)on2)C1 (stereo unspecified) | 60%
17 | NC(=O)CN(Cc1ccc(Br)cc1)C(=O)c1ccncc1 | -9.51%
18 | Cc1cc(N2CCc3c(ncn3C)C2)n2nc(C(F)(F)F)nc2n1 | 20%
19 | CCn1ncc(-c2cc(C(F)F)nc3sc(C(N)=O)c(N)c23)c1C | 64.8%
20 | CC(=O)N1CCC(c2ccnc(Nc3ccc(C)cn3)n2)C1 (stereo unspecified) | -55%
21 | Cc1noc(-c2ccnc(N3CCC(CN4CCOCC4)CC3)c2)n1 | 69.4%
22 | CN(C)CC(=O)N1CCC2(CCc3ccc(-c4ccncc4)cc32)CC1 | 21.6%
23 | CN(C)c1ccc(C(=O)N2CCCC(n3cccn3)C2)nn1 (stereo unspecified) | 3.15%
24 | O=C(N1CCOCC1)N1CCc2[nH]nc(COc3cccc(Cl)c3)c2C1 | 67.5%
25 | Cn1ccnc1CN1CCN2C[C@H](OCc3ccccc3)C[C@H]2C1 | -25.2%
26 | CS(=O)(=O)NCc1cncc2c1CCN(C(=O)N1CCCC1)C2 | 37.2%

Row | Compound | INHIBITION
27 | c1cnc(Nc2cncc(C3CCCN(c4cnccn4)C3)n2)nc1 (stereo unspecified) | -6.3%
28 | CCOCC1CN(C(=O)c2ccoc2)Cc2cnn(C)c21 (stereo unspecified) | 15.6%
29 | CCc1nc(C(=O)N2CCCC2)nn1-c1c(Cl)cccc1Cl | 48.4%
30 | O=C(c1ccc2ccccc2n1)N1CCC2(CCN2c2ncccn2)C1 (stereo unspecified) | -47%
31 | Cc1cc(O)n(-c2ccccc2Cl)c(=O)c1C#N | 50.4%
32 | COCc1ncc(CN(CCN(C)C)Cc2ccc(C)s2)cn1 | 38.7%
33 | CC(NC(=O)CCOc1ccc(F)cc1)c1nnc2n1CCCCC2 (stereo unspecified) | 28.8%
34 | Cc1cccc(N2CCc3ncc(CNc4ccccn4)n3CC2)n1 | -26.1%
35 | CNc1nc(C(=O)N2CCC3(CCCN(CC4CC4)C3=O)C2)cs1 (stereo unspecified) | 21.2%
36 | Cc1ccc(C(=O)N2C[C@H]3CC[C@@H](C2)N(CC2CCC2)C3)s1 | -26.4%
37 | CN(Cc1cnn(C)c1)C(=O)CN1CCCC(Cn2cncn2)C1 (stereo unspecified) | 7.67%
38 | Cc1ccc(CN2C[C@@H]3COC[C@@H](NS(C)(=O)=O)[C@@H]3C2)o1 | -6.02%
39 | CSCC(=O)N1CCCC(c2cc(C)[nH]n2)C1 (stereo unspecified) | 28%
40 | Cc1nc(N2CCN(c3ccccc3)CC2)c2c(n1)c(C)nn2C | 25.1%
41 | CN(CC(=O)NS(=O)(=O)c1ccsc1)Cc1ccccc1 | 9.76%
42 | CCOc1cc(CN(C)Cc2ccccc2)ccc1OC(F)F | 68.8%
43 | CCOCCCNC(=O)CCCC(=O)n1nc(C)c2ccccc21 | 32.2%
44 | Cc1ccc(Oc2ncccc2C(=O)O)c(C)c1 | -16.2%
45 | O=c1c2cccc(C(F)(F)F)c2ncn1CCN1CCNCC1 | -100%
46 | CN(Cc1cccc(OC(F)(F)F)c1)Cc1cnn(C)c1 | -6.51%
47 | Cc1nc(CN2CCN(c3ncnc4ccccc34)CC2)no1 | 94.1%
48 | CC(=O)Nc1ccc(CNC(=O)CNCc2snnc2C)cc1 | 52.2%
49 | O=C(COc1ccccc1Br)N1CCOc2ccncc21 | 9.35%
50 | Cc1c(COC(C)C)cccc1NC(=O)N1CCCC(CO)C1 (stereo unspecified) | 49.1%
51 | CN(C)C(=O)CS(=O)(=O)Cc1cc(Cl)c2c(c1)OCCO2 | 16.9%
